# Mito fusion yeast = blocks mitochondrial division or promotes mitochondrial fusion | S. cerevisiae fusion-defective mutant growth rescue, CellTiterGlo 48 h | Potency, µM (highest dose often 46.1 µM), for the others: at the top dose growth rescue (activation), actives largely listed as activators | 320,000 tested, 0.23% active; also: potency is read from the fitted curve at half-maximal effect; % of control where 0% means no effect; nearly all actives have a fitted effect of over 45% in size
#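 S. cerevisiae fusion-defective temperature-sensitive mutants (e.g. fzo1-1, mgm1-5) grown 48 h at 37C in YPEG (ethanol/glycerol non-fermentable) medium with 23 nl compound per well; growth rescue read as CellTiterGlo luminescence.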
# MBNL1 CUG block = MBNL1-poly(CUG) RNA binding inhibition; AID 2675; Potency, µM (doses to about 57.5 µM), for inactives: at the top dose activity change, negative = inhibition, actives largely listed as inhibitors; TR-FRET MBNL1-His/biotin-(CUG)12 binding, 665/545 ratio; 280,000 tested, 0.036% active; Q9NR56; active = well fitted inhibition curve with a large enough effect in the signal ratio, with a control signal flat, not every such curve was filed as active; inconclusive = small, poorly fitted or top-dose-only effect, or effect the other way, or a change in a side signal; inactive = no such curve, though single readings can be large or run the other way; the % refers to the signal ratio; also: potency is read from the fitted curve at half-maximal effect; % is scaled to controls: 0 for no effect and ±100 for the full control effect
# Target sequence (Q9NR56 whole entry, looked up): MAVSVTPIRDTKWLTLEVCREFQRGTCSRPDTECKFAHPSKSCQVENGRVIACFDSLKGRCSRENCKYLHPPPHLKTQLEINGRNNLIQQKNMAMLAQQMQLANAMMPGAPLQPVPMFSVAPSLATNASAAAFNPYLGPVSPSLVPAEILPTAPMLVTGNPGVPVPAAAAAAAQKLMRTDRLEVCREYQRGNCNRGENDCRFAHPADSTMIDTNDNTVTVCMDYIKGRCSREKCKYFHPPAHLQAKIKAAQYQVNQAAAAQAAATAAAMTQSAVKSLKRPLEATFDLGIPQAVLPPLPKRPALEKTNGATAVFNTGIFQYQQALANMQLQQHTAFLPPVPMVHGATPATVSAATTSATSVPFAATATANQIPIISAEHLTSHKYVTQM
#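 TR-FRET readout: Ex 340 nm, 665/545 nm emission ratio, normalized to buffer-only (basal) and MBNL1-(CUG)12 controls. Complex of MBNL1-His with Biotin-(CUG)12, compounds 92 nM–58 uM, incubated 60 min at room temperature.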
# ClpP mod = qHTS Assay for Activators of ClpP | ATP-dependent Clp protease proteolytic subunit (Bacillus subtilis (strain 168)), P80244 | purified B. subtilis ClpP, FRET peptide cleavage, 20 min | Potency, µM (top dose mostly 57.5 µM), for inactives: at the top dose activity change, negative = active | 340,000 tested, 1.9% active | AID 651965, 2013; active = well fitted falling curve with a large enough effect; inconclusive = small, poorly fitted or top-dose-only effect; inactive = no such curve, though single readings can be large or run the other way; also: potency is read from the fitted curve at half-maximal effect; the source files actives as falling curves though it sought activators and does not explain the sign; nearly all actives have a fitted effect of over 65% in size
# Target sequence (P80244 whole entry, looked up): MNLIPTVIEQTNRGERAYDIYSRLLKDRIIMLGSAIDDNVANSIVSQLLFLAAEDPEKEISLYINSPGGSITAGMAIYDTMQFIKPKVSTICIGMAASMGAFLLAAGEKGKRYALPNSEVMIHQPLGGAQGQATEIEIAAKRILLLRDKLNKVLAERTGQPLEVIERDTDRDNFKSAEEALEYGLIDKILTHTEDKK
#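 Buffer: 100 mM Tris/HCl pH8, 100 mM KCl, 0.05% low protease BSA, 2.5% glycerol, 0.01% Tween-20. ClpP 10 microg/mL final; 20 min RT; delta FRET normalized to ADEP and DMSO controls.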
# TCR activator = activates T cell receptor signaling; primary human leukocytes, anti-CD3, IL-2 HTRF, 48 h; 330,000 tested, under 10 active; Potency, µM (highest dose often 9.22 µM), for inactives: at the highest dose activation of IL-2 secretion, actives largely listed as activators; also: % of control where 0% means no effect
#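 IL-2 release read by HTRF sandwich (Eu cryptate donor, d2 acceptor, 665 nm emission) after 48 hr exposure of primary human leukocytes to compound together with anti-CD3 beads in the absence of co-stimulatory signals.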
# Glioma ERSR ind = inducers of ER stress response in human glioma cells | U87-MG GRP78 promoter luciferase reporter, 16 h | Potency, µM, for the others: at the top dose activation, actives largely listed as activators | 420,000 tested, 0.02% active; also: potency is read from the fitted curve at half-maximal effect; series mostly up to about 76 µM; % of control where 0% means no effect; nearly all actives have a fitted effect of over 35% in size
#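 ERSR induction read as luciferase luminescence (Bright-Glo, 10 min at room temperature) in stably transfected human U87-MG glioma cells exposed to compounds for 16 h, using GRP78 as sensor.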
# A-T KAP1 phos = potential ataxia-telangiectasia treatments restoring KAP-1 phosphorylation | F2112 A-T fibroblasts, KAP-1 phosphorylation AlphaLISA; neocarzinostatin DNA damage 30 min before lysis | Potency, µM (top dose mostly 57.5 µM), for inactives: at the highest dose activation, hits mostly activators | 320,000 tested, 0.19% active | AID 485349; also: potency is read from the fitted curve at half-maximal effect; % of control where 0% means no effect; nearly all actives have a fitted effect of over 45% in size
#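 ATM-like activity read as KAP-1 phosphorylation via AlphaLISA donor/acceptor antibody pairs after lysis and 6 hr at 25C. Cells were ATM-null patient fibroblasts (F2112, hTERT), dosed 60 min, then exposed to the DSB inducer NCS for 30 min.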
# Starred values were filed as active, the others as inactive; ? = inconclusive; . = no result shown; ! = repeats disagree; [ ] = remark or other dose. Sampled rows, rich in hits. Any-hit rate of the full collection: about 1.8%. Unless noted, calls follow the shape of the dose curve; as a rule, active = well fitted curve in the direction sought with a large enough effect; inconclusive = small, poorly fitted or top-dose-only effect, or another doubt; inactive = no such curve, though single readings can be large; an effect the other way counts as inactive or inconclusive.
SMILES,Mito fusion yeast,MBNL1 CUG block,ClpP mod,TCR activator,Glioma ERSR ind,A-T KAP1 phos
CN(C)S(=O)(=O)c1cccc(NC(=O)c2ccc3nccnc3c2)c1,16.0%,?,.,-9.9%,-0.3%,15.8µM*
COc1ccc2cc(CN(C(=O)c3cc(C)nn3C)C3CC3)c(-c3ccc(Cl)cc3)nc2c1,.,.,.,.,0.0%,.
CCOC(=O)C1CCN(c2nc3c(S(=O)(=O)c4ccc(Br)cc4)nnn3c3ccsc23)CC1,.,.,14.1µM*,.,-3.9%,.
COC(=O)C1C(O)CC[C@H]2CN3CCc4c([nH]c5ccccc45)C3C[C@H]12 (some centres not stated),.,.,.,.,-6.0%,.
CCOc1cc2[nH]c(=O)n(CCCCC(=O)N3CCCCCC3)c(=O)c2cc1OCC,-3.5%,1.1%,12.6µM*,3.3%[46.1 µM],-1.5%,4.5%
Cc1nc2cc(NC(=O)[C@@H]3C[C@@H](Sc4ccccn4)CN3Cc3cccc(Cl)c3)ccc2s1,.,.,.,.,-3.0%,.
CC(C(O)c1ccccc1)N(C)CCOC(c1ccccc1)c1ccccc1 (configuration not stated),.,.,.,.,-5.8%,.
CCN(CC)CCNC(=O)c1cc2c(=O)[nH]c3ccc(C)cc3c2s1,.,.,?,.,-3.6%,.
Cc1sc2ncnc(N3CCC(C(=O)NNC(=O)c4ccc(Cl)cc4)CC3)c2c1C,-3.5%,.,12.6µM*,-1.4%,-3.3%,2.6%
Cc1ccc(-c2nnc(-c3ccc(NC(=O)c4ccco4)cc3)o2)cc1,-4.9%,1.7%,31.6µM*,-31.9%,17.9%,11.3%
CCOC(=O)c1cc2c(=O)n3ccccc3nc2n(CCCOC)c1=NC(=O)c1ccncc1,-4.1%,?,.,6.0%,1.0%,-3.6%
CCOC(=O)c1ccccc1NCN1C(=O)CSC1=O,-1.5%,1.6%,28.2µM*,0.3%,-1.6%,-0.8%
NCCCNC(=O)c1cc2ccccc2[nH]1,-3.4%,-5.0%,25.1µM*,-0.4%,-2.9%,0.2%
C=CCn1c(CCC(=O)O)ccc1-c1ccccc1,4.2%,-7.2%,28.2µM*,4.7%,-1.0%,-5.4%
Cc1ccc2cc(CNC(C)c3cccc4ccccc34)c(N3CCC(O)CC3)nc2c1 (configuration not stated),.,.,.,.,-3.3%,.
CC(C)N1CC=C2C(C#N)=C(N)C(C#N)(C#N)C(c3ccccc3)C2C1 (configuration not stated),1.0%,?,?,-4.8%,-9.3%,6.1%
Cc1ccccc1C1(CC(=O)N2CC3(C)CC2CC(C)(C)C3)CC(=O)N(Cc2cccnc2)C1=O (configuration not stated),.,.,.,.,-1.5%,.
COc1ccc(CNC(=O)/C=C/c2cc3c(cc2Br)OCO3)cc1,5.9%,-8.5%,25.1µM*,-5.2%,-4.8%,-6.8%
CC(=O)/C(=N/Nc1ccc(Br)cc1)Sc1cccc2cccnc12,9.4%,-4.7%,-2.1%,-4.4%[46.1 µM],-2.5%,-5.6%
COc1ccc(-c2c(-c3ccsc3)oc(=O)c3cc(OC)c(OC)cc23)cc1,?,.,?,-4.5%,8.8%,-0.1%
COCCNc1nnc(SC(C)C(=O)Nc2c(C)n(C)n(-c3ccccc3)c2=O)s1 (configuration not stated),-0.4%,-3.2%,1.2%,7.2%,-2.3%,6.1%
O=C1c2ccccc2S(=O)(=O)N1CC1CC(c2ccc(Cl)cc2)=NO1 (configuration not stated),15.8µM*,-16.1%[11.5 µM],-1.0%,2.0%[46.1 µM],-5.0%,-1.2%
COC(=O)Cn1c(=NC(=O)c2nc3ccccc3s2)sc2cc(S(N)(=O)=O)ccc21,-5.5%,18.6%,22.4µM*,2.8%[46.1 µM],3.0%,0.7%
CCCCNC(=O)c1ccc2c(c1)NC(=O)C(CS(=O)(=O)Cc1ccc(F)cc1Cl)N2 (configuration not stated),.,.,39.8µM*,.,-0.9%,.
COc1ccc(C(CNC(=O)Cc2ccc(-c3ccccc3)cc2)N(C)C)cc1 (configuration not stated),-8.7%,2.1%,.,-0.1%,-1.6%,0.6%
SMILES,Mito fusion yeast,MBNL1 CUG block,ClpP mod,TCR activator,Glioma ERSR ind,A-T KAP1 phos
O=C1c2ccccc2NC(c2cccnc2)N1c1ccccc1F (configuration not stated),-1.7%,.,11.2µM*,-6.0%[46.1 µM],-3.1%,2.2%
Cc1cc(C)c(NC(=O)COc2ccc3c(C)cc(=O)oc3c2)c(C)c1,.,.,4.2%,.,-4.0%,.
CCOC(=O)N1CCN(CC(O)COCc2ccc(Cl)cc2)CC1 (configuration not stated),0.6%,-6.6%,14.1µM*,2.5%,0.1%,-3.9%
CCC1CCCCN1C(=O)COc1ccc2c3c(c(=O)oc2c1)CCC3 (configuration not stated),0.9%,.,28.2µM*,-3.0%,-2.1%,6.0%
O=C(Nc1ccc(-c2nc3ncccc3o2)cc1)c1ccc(Br)o1,3.1%,52.1%,-19.1%,13.0%[46.1 µM],-2.0%,0.9%
CCOc1ccc2nc(NC3=NC(c4ccc(OC)cc4)CC(=O)N3)nc(C)c2c1 (configuration not stated),2.8%,-7.9%,31.6µM*,4.6%,-5.6%,-7.2%
CCCc1cc(-n2ccnc2C)n2c(nc3ccccc32)c1C#N,.,.,.,1.5%,-1.5%,.
Cc1ccc2c(c1)-c1c(cnc3cc(-c4ccc(Cl)cc4)nn13)CO2,.,.,17.8µM*,.,-1.0%,.
CSc1ccc(C(=O)c2[nH]c(=O)[nH]c2C)cc1,13µM*!,?,0.0%,-1.2%,0.9%,?
O=c1[nH]c2cc(Cl)ccc2c(O)c1-c1cccc(Oc2ccccc2)c1,.,.,-17.0%,-9.0%,-1.6%,.
COc1ccc2nc(C)cc(C(=O)O)c2c1,0.0%,-5.7%,8.91µM*,0.0%,-2.1%,-0.3%
CCOC(=O)c1oc2cc(C)cc(C)c2c1C,-1.2%,3.5%,-9.4%,0.9%,0.4%,-8.8%
COC(=O)c1[nH]c2ccccc2c1NC(=O)C(C)N1CC(C)OC(C)C1 (configuration not stated),0.2%,.,.,1.7%,-1.6%,-4.8%
CCCNC(=O)C1CCN(c2nc(C)cc(C)n2)CC1,-1.9%,-0.1%,15.8µM*,-1.4%,-3.3%,-3.2%
O=C(c1cc(-c2cccs2)nc2ccccc12)N1CCN(S(=O)(=O)c2ccccc2)CC1,14.4%,23.3%,25.1µM*,0.4%,-3.6%,0.6%
CCN(CC)CCCN(Cc1cc2cc(OC)c(OC)cc2[nH]c1=O)C(=O)Nc1ccccc1,0.5%,-2.7%,31.6µM*,-0.1%,0.5%,3.5%
COC(=O)c1cc(=O)nc2sc(-c3cccs3)nn12,-3.9%,16.6%,317.9%,-0.6%,-3.9%,-2.1%
O=C(O)C(=O)Nc1cccc(C2=NN=N[N]2)c1,.,.,.,.,-3.9%,.
NS(=O)(=O)c1cccc(NC(=O)CSc2nc3ccc(Cl)cc3[nH]2)c1,-2.0%,-5.5%,14.1µM*,1.4%,-1.6%,7.0%
COc1ccc2[nH]c(=O)c(CN(Cc3cccs3)C(=S)Nc3ccccc3)cc2c1,?,.,.,5.0%,.,-4.0%
CCN1C(=O)[C@@H]2[C@H]3C(=CC[C@@H]2C1=O)C1(OCCCO1)[C@H]1O[C@@H]1[C@H]3O,.,.,.,.,-1.4%,.
Cc1ccc(NC(=O)c2cc3c(s2)CCCC3)cc1S(=O)(=O)Nc1ccccc1Cl,15.3%,-1.6%,25.1µM*,1.0%[46.1 µM],-2.3%,6.6%

# Source: PubChem BioAssay (National Center for Advancing Translational Sciences (NCATS))
